SMILES strings stand for the structures.

The nature of the assay: qHTS drug screen for cell cycle checkpoint inhibitors in PARPi-resistant BRCA-mutant ovarian cancer cell lines. (AID 1963452). The following applies: PEO1/OlaR viability, CellTiter-Glo luminescence, 96 h; measured here: PEO4 Z-AUC; stronger effect = lower value. A digest of the protocol: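 PEO1, PEO4 and PEO1/OlaR ovarian cancer cells, 600 per well, exposed 96 h at 37C to a dilution series. Viability read by CellTiter-Glo luminescence, normalized to DMSO and empty wells; activity summarized as Z-AUC.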
Take `S=P(N1CC1)(N1CC1)N1CC1`: the Z-AUC was 1.59.
As to `COc1cc([C@@H]2c3cc4c(cc3[C@H](O)[C@H]3COC(=O)[C@H]23)OCO4)cc(OC)c1OC`, the Z-AUC was -1.94.
The value for `COc1ccc(-c2ccc3cc(C(=O)O)ccc3c2)cc1C12CC3CC(CC(C3)C1)C2` was -0.489; that for `COC(=O)Nc1nc2ccc(C(=O)c3ccccc3)cc2[nH]1` was -1.61.
Next, `COc1ccc2cc3[n+](cc2c1OC)CCc1cc2c(cc1-3)OCO2`: 0.437; `CNNCc1ccc(C(=O)NC(C)C)cc1`: 1.05; `N=C(N)c1ccc(OCCCCCOc2ccc(C(=N)N)cc2)cc1`: 0.016.
Regarding `Oc1c(Cl)cc(Cl)c2cccnc12`, the Z-AUC is -0.27.
Next, `CCc1cc(C(N)=S)ccn1`: -0.17; `COc1cc2c(Nc3ccc(Br)cc3F)ncnc2cc1OCC1CCN(C)CC1`: -0.0991; `COC(=O)Nc1nc2ccc(Sc3ccccc3)cc2[nH]1`: -0.94.
Next, `C1CCC(C(CC2CCCCN2)C2CCCCC2)CC1` (stereo unspecified): -0.0366.
Consider `CC(C)Cn1cnc2c(N)nc3ccccc3c21`, for which the Z-AUC was -1.36.
The value for `CCCc1nc(C)c2c(=O)[nH]c(-c3cc(S(=O)(=O)N4CCN(CC)CC4)ccc3OCC)nn12` was 0.621; that for `CC(C)(Sc1cc(C(C)(C)C)c(O)c(C(C)(C)C)c1)Sc1cc(C(C)(C)C)c(O)c(C(C)(C)C)c1` was 1.09; that for `COc1cc(NCc2ccc3nc(N)nc(N)c3c2C)cc(OC)c1OC` was -0.254.
The value for `CCCCOc1ccc(CC(=O)NO)cc1` was -0.748; that for `Cc1nnc(NS(=O)(=O)c2ccc(N)cc2)s1` was 1.46; that for `Nc1nc(N)c2nc(CNc3ccc(C(=O)NC(CCC(=O)O)C(=O)O)cc3)cnc2n1` (stereo unspecified) was 1.1.
The value for `CC(C)(C)C(=O)OCOP(=O)(COCCn1cnc2c(N)ncnc21)OCOC(=O)C(C)(C)C` was -0.0203; that for `CCOC(=O)[C@H](CCc1ccccc1)N[C@H]1CS[C@H](c2cccs2)CN(CC(=O)O)C1=O` was -0.726; that for `CNC(=O)c1cc(Oc2ccc(NC(=O)Nc3ccc(Cl)c(C(F)(F)F)c3)cc2)ccn1` was 0.253.
As for `CCCCCCNC(=O)n1cc(F)c(=O)[nH]c1=O`, the Z-AUC is 0.733.
Next, `CCc1c2c(nc3ccc(OC(=O)N4CCC(N5CCCCC5)CC4)cc13)-c1cc3c(c(=O)n1C2)COC(=O)[C@]3(O)CC`: -1.83.
On to `CC(C)NCC(O)c1ccc(NS(C)(=O)=O)cc1` (stereo unspecified), for which the Z-AUC stood at 0.42.
Consider `CC(C)OC(=O)C(C(=O)OC(C)C)=C1SC=CS1`, for which the Z-AUC was found to be 1.06.
For the compound `CC[C@H](C)C(=O)O[C@H]1C[C@@H](C)C=C2C=C[C@H](C)[C@H](CC[C@@H]3C[C@@H](O)CC(=O)O3)[C@H]21`, the Z-AUC is 1.3.
Next, `O=c1cc(O)c(Cl)c[nH]1`: 1.11; `CC(=O)Oc1ccccc1C(=O)Nc1ncc([N+](=O)[O-])s1`: 0.834.
With `COc1ccc(C(=O)CC(=O)c2ccc(C(C)(C)C)cc2)cc1`, the Z-AUC was found to be 1.06.
For the compound `CNC1CCCN(c2c(F)cc3c(=O)c(C(=O)O)cn(C4CC4)c3c2OC)C1` (stereo unspecified), the Z-AUC stood at 1.09.
